# Laboratory results taken from ChEMBL document CHEMBL1961873, “Compounds: GSK PKIS; Assays: Nanosyn kinase panel” (2012).
# How the values were obtained:
# [1] = target: T1, Inhibitor of nuclear factor kappa-B kinase subunit epsilon (Homo sapiens) (UniProt Q14164); conditions: at 1 µM;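 further: reported values are averaged percent inhibition figures against human IKKε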
# T1 sequence (whole entry): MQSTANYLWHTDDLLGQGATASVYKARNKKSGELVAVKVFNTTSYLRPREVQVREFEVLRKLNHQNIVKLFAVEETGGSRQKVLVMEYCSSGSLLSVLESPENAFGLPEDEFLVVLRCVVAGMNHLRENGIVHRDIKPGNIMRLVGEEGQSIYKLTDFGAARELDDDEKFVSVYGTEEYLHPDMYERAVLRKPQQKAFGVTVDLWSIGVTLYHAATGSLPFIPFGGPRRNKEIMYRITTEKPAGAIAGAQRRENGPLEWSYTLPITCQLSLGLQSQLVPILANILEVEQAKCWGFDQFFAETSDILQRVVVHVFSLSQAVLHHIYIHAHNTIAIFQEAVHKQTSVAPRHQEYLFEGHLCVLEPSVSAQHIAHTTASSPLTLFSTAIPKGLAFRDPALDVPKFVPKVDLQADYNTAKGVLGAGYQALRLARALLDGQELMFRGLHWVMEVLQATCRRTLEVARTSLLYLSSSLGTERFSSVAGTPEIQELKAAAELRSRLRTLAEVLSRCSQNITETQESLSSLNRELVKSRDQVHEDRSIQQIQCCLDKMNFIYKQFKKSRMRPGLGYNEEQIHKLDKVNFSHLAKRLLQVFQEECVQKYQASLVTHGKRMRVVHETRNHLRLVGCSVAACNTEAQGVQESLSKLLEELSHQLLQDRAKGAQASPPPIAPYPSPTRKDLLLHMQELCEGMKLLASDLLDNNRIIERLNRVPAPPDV
# [2] = target: T2, Serine/threonine-protein kinase Nek1 (Homo sapiens) (UniProt Q96PY6); conditions: at 0.1 µM
# T2 sequence (whole entry): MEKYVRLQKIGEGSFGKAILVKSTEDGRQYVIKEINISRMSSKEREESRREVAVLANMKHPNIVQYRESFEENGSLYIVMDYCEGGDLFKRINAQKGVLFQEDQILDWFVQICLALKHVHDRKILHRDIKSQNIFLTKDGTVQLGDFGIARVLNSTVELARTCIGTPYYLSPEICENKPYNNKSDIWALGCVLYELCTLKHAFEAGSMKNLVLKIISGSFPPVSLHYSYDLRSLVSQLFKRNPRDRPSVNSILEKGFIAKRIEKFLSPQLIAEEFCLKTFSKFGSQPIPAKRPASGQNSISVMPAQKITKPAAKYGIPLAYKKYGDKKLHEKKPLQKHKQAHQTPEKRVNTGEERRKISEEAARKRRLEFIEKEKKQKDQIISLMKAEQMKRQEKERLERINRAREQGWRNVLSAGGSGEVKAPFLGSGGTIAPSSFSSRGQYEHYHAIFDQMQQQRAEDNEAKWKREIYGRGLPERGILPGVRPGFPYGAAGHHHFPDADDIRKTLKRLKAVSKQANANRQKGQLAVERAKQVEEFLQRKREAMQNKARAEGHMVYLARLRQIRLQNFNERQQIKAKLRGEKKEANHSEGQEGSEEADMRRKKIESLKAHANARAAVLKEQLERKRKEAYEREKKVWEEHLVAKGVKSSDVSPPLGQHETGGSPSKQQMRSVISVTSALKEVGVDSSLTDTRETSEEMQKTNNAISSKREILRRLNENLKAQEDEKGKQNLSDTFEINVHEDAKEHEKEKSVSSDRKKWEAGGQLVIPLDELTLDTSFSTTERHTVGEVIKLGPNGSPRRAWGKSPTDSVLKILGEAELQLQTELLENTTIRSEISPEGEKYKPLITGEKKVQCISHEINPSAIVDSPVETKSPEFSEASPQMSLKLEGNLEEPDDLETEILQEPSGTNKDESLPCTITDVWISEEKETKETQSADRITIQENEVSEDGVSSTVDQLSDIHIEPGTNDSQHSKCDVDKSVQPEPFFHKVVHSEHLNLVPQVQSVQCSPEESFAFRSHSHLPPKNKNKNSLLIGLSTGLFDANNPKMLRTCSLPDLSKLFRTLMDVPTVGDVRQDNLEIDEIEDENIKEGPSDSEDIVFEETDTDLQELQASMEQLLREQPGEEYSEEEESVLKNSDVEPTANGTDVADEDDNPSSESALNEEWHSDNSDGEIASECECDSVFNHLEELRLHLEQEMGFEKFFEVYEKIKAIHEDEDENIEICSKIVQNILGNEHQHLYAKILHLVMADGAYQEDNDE
# [3] = target: T2, Serine/threonine-protein kinase Nek1 (Homo sapiens); conditions: at 1 µM
# [4] = target: T3, Serine/threonine-protein kinase Nek2 (Homo sapiens) (UniProt P51955); conditions: at 0.1 µM
# T3 sequence (whole entry): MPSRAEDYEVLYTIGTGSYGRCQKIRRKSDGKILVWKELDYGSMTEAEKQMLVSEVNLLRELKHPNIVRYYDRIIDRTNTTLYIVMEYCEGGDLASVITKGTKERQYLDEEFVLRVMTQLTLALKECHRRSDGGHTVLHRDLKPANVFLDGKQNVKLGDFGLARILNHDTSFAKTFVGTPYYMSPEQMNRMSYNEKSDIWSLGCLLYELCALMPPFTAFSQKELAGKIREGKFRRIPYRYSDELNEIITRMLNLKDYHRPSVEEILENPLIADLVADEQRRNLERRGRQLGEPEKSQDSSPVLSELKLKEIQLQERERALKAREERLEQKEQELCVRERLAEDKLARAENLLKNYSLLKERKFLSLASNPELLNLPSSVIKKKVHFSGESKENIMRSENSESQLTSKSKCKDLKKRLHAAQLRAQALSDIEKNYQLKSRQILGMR
# [5] = target: T3, Serine/threonine-protein kinase Nek2 (Homo sapiens); conditions: at 1 µM
# [6] = target: Serine/threonine-protein kinase Nek6 (Homo sapiens) (UniProt Q9HC98); conditions: at 0.1 µM
# Chain of Serine/threonine-protein kinase Nek6 (Homo sapiens) (Q9HC98 whole entry): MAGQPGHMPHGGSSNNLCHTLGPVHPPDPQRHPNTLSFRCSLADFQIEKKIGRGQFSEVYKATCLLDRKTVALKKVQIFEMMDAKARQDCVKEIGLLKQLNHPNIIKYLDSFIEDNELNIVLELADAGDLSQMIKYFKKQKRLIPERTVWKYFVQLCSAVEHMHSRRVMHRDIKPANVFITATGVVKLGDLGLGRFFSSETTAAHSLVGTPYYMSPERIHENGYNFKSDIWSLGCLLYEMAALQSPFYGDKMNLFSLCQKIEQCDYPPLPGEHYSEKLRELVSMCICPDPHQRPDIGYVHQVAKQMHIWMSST
# [7] = target: Serine/threonine-protein kinase Nek6 (Homo sapiens) (UniProt Q9HC98); conditions: at 1 µM
# [8] = target: Serine/threonine-protein kinase Nek7 (Homo sapiens) (UniProt Q8TDX7); conditions: at 0.1 µM
# Chain of Serine/threonine-protein kinase Nek7 (Homo sapiens) (Q8TDX7 whole entry, looked up): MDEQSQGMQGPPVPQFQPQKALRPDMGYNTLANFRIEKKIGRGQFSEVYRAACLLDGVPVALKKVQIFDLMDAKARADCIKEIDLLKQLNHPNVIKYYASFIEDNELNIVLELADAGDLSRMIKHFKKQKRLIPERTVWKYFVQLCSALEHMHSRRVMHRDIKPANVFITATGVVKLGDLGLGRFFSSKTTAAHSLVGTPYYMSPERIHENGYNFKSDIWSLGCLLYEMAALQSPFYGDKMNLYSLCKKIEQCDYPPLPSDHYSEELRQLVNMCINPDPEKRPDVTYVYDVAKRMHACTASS
# [9] = target: Serine/threonine-protein kinase Nek7 (Homo sapiens) (UniProt Q8TDX7); conditions: at 1 µM
# [10] = target: T4, Serine/threonine-protein kinase Nek9 (Homo sapiens) (UniProt Q8TD19); conditions: at 0.1 µM
# T4 sequence (whole entry): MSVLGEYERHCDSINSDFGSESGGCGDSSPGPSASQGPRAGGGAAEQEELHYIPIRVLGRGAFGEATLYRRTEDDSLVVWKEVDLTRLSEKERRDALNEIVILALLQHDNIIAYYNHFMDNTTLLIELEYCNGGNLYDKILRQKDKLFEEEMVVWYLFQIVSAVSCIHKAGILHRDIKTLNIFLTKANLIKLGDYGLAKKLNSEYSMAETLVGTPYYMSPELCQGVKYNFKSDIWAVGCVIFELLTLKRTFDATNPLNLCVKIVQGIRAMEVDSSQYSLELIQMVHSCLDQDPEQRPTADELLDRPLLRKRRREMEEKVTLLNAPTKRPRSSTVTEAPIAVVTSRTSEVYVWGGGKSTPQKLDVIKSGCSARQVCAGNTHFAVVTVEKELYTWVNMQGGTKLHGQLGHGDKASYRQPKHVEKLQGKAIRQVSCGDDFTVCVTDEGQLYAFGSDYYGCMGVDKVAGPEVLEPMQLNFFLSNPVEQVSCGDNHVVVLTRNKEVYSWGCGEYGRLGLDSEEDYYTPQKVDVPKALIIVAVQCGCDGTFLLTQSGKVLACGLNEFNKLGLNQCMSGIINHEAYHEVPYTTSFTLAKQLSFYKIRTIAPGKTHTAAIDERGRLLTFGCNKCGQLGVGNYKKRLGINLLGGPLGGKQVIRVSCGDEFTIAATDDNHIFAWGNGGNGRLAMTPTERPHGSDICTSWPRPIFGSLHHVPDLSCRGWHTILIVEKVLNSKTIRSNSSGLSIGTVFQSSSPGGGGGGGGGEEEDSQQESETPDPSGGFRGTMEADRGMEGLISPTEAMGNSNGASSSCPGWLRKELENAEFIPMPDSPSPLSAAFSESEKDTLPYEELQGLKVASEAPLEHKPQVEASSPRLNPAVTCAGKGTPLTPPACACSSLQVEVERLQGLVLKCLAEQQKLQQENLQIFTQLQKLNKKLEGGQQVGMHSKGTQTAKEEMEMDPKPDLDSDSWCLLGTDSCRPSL
# [11] = target: T4, Serine/threonine-protein kinase Nek9 (Homo sapiens); conditions: at 1 µM
# [12] = target: Serine/threonine-protein kinase PLK1 (Homo sapiens) (UniProt P53350); conditions: at 0.1 µM
# Chain of Serine/threonine-protein kinase PLK1 (Homo sapiens) (P53350 whole entry): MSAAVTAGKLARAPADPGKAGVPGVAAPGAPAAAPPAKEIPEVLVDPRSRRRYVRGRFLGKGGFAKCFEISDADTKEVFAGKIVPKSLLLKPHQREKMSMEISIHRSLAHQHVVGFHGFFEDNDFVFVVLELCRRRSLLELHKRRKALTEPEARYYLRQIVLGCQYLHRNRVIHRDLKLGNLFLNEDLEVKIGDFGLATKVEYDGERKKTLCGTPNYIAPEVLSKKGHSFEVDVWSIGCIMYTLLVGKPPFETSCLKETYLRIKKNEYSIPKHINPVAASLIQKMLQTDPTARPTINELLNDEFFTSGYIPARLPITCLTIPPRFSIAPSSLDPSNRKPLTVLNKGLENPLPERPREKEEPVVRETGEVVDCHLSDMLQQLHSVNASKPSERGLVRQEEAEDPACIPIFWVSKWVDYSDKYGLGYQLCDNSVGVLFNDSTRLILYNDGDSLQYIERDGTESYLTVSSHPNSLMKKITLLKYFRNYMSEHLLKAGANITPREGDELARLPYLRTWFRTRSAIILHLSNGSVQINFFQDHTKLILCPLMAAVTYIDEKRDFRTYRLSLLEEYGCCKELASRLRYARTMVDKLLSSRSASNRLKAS
# [13] = target: Serine/threonine-protein kinase PLK1 (Homo sapiens) (UniProt P53350); conditions: at 1 µM
# [14] = target: T5, Dual specificity protein kinase TTK (Homo sapiens) (UniProt P33981); conditions: at 0.1 µM
# T5 sequence (whole entry): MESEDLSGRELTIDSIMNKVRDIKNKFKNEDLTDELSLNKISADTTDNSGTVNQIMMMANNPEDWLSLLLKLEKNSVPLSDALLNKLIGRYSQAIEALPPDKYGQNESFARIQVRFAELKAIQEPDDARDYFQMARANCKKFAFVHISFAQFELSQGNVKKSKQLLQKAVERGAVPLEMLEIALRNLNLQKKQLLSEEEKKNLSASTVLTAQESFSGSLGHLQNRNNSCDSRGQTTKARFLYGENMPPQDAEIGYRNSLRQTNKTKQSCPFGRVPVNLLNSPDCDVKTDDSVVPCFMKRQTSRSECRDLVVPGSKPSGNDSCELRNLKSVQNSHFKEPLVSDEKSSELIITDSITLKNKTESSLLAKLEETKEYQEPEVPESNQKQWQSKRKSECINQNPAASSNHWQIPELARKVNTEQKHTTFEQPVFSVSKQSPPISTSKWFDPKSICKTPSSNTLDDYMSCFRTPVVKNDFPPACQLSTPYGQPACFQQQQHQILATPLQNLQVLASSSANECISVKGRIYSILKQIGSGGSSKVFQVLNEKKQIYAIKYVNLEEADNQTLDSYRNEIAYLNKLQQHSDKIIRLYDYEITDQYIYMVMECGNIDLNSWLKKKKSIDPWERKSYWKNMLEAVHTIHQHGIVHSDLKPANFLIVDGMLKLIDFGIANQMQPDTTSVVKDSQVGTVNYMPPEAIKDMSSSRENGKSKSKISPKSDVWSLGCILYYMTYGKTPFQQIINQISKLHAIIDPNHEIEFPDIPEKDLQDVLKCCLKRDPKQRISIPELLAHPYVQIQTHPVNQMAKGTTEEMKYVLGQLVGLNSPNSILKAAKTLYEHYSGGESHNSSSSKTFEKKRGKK
# [15] = test system: T6, Receptor-type tyrosine-protein kinase FLT3 (Homo sapiens), P36888 [D835Y]; conditions: at 1 µM
# T6 sequence (whole entry): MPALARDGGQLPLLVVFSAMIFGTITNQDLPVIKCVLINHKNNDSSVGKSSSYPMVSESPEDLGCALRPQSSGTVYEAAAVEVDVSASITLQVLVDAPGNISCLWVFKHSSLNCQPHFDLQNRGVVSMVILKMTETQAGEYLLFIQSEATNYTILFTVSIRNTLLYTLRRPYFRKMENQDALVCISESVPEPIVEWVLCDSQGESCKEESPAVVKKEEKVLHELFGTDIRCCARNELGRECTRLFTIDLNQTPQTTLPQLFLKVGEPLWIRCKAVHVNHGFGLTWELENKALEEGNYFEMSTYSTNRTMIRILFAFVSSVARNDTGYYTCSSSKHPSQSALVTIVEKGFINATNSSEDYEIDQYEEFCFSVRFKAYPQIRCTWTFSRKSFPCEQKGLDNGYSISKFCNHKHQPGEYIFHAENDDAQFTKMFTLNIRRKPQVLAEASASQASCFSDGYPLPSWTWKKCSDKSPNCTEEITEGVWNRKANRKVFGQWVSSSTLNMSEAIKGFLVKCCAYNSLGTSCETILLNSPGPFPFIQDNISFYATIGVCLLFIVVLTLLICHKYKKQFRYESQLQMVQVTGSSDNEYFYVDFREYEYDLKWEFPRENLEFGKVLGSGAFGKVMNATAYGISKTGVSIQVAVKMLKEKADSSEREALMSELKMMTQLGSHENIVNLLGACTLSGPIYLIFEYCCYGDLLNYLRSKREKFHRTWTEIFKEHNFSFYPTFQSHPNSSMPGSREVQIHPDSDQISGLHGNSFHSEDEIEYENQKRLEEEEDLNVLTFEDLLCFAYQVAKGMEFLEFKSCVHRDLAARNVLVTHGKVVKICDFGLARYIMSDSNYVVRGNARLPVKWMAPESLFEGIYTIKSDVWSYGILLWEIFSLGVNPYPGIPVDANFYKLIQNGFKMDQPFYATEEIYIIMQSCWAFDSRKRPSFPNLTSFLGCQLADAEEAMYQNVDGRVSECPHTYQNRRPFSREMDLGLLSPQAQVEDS
# [16] = target: Vascular endothelial growth factor receptor 3 (Homo sapiens) (UniProt P35916); conditions: at 0.1 µM
# Chain of Vascular endothelial growth factor receptor 3 (Homo sapiens) (P35916 whole entry): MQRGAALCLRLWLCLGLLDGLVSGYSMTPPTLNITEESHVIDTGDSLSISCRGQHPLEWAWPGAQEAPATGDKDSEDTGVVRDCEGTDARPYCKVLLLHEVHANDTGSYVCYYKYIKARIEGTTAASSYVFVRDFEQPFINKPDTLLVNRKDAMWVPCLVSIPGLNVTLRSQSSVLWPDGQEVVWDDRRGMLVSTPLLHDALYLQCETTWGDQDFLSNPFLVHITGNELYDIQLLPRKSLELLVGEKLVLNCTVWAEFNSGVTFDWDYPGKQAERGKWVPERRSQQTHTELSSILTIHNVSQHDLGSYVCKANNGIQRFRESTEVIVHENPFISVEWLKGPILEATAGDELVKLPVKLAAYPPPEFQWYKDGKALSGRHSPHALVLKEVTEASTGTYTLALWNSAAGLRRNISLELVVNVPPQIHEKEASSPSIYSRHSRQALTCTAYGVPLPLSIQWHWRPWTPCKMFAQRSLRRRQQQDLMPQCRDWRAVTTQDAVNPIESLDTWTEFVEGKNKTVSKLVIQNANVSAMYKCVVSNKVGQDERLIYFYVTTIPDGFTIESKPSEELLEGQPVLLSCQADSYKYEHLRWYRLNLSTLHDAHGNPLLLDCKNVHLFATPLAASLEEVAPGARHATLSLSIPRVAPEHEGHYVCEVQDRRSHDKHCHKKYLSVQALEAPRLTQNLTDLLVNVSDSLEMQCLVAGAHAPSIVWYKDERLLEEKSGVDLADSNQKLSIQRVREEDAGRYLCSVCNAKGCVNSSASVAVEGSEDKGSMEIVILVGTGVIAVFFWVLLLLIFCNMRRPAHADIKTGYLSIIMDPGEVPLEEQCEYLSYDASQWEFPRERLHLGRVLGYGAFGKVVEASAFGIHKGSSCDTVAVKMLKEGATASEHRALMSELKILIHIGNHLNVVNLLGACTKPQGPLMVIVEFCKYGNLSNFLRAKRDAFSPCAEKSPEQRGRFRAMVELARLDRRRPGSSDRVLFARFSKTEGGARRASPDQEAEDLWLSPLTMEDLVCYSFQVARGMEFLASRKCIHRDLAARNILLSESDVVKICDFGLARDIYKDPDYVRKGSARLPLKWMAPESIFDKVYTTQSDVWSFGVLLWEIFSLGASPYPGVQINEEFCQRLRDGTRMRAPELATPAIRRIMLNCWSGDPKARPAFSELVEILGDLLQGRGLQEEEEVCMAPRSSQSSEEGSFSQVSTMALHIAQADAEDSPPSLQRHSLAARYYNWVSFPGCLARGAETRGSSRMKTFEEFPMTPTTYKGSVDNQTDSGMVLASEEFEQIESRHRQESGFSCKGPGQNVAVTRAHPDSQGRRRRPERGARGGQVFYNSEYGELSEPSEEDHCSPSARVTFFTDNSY
# [17] = target: Vascular endothelial growth factor receptor 3 (Homo sapiens) (UniProt P35916); conditions: at 1 µM
# [18] = target: Macrophage colony-stimulating factor 1 receptor (Homo sapiens) (UniProt P07333); conditions: at 0.1 µM
# Chain of Macrophage colony-stimulating factor 1 receptor (Homo sapiens) (P07333 whole entry): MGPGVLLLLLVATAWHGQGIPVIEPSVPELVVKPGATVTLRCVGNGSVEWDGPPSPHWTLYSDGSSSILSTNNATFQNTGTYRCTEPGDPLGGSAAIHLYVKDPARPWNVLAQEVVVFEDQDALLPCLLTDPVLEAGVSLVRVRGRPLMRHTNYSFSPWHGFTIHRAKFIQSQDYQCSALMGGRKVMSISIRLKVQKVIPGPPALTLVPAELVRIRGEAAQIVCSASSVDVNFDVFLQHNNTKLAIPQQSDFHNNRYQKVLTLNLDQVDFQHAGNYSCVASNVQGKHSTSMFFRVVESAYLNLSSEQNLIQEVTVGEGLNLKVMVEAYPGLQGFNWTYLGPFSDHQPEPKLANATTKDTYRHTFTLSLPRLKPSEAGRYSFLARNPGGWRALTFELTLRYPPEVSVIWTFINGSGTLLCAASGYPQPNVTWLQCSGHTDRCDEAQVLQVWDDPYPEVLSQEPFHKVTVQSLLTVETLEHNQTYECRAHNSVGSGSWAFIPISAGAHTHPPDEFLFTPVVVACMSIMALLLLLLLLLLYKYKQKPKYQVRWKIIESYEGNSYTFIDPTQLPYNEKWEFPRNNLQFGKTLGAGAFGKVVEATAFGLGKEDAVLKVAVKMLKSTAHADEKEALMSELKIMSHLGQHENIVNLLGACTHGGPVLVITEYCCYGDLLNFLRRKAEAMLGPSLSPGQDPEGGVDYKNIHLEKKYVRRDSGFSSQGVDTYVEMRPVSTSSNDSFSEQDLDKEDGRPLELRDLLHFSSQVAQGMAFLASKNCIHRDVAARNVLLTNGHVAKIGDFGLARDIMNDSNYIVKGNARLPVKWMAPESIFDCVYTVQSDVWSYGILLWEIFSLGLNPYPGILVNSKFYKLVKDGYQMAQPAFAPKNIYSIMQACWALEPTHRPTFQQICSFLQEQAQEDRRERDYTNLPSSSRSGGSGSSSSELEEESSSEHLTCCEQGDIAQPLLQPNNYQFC
# [19] = target: Macrophage colony-stimulating factor 1 receptor (Homo sapiens) (UniProt P07333); conditions: at 1 µM
# [20] = target: Tyrosine-protein kinase Fyn (Homo sapiens) (UniProt P06241); conditions: at 0.1 µM
# Chain of Tyrosine-protein kinase Fyn (Homo sapiens) (P06241 2-537 limits assumed): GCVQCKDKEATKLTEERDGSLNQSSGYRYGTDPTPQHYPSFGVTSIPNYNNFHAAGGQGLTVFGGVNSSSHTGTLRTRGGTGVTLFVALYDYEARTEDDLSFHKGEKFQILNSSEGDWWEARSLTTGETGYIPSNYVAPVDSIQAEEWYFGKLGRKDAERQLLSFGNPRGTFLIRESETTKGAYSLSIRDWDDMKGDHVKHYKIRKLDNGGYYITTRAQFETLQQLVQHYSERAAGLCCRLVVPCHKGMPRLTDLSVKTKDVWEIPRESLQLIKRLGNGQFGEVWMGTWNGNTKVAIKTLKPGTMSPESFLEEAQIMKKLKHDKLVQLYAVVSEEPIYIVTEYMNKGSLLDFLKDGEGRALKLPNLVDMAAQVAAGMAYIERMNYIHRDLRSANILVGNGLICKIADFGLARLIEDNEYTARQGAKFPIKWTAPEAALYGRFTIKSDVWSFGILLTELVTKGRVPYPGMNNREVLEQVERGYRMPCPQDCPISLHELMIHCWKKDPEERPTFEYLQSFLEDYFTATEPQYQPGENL
structure (smiles),measurement,setting,value
Nc1nccc(-c2c(-c3ccc(F)cc3)ncn2CCCN2CCOCC2)n1,inhibition,[1],5.9%
same,inhibition,[2],2.11%
same,inhibition,[3],3.63%
same,inhibition,[4],4.66%
same,inhibition,[5],5.54%
same,inhibition,[6],3.27%
same,inhibition,[7],0.28%
same,inhibition,[8],5.79%
same,inhibition,[9],4.4%
same,inhibition,[10],9.19%
same,inhibition,[11],15.2%
same,inhibition,[12],2.14%
same,inhibition,[13],4.49%
same,inhibition,[14],10.5%
same,inhibition,[15],-6.25%
same,inhibition,[16],15.4%
same,inhibition,[17],17%
same,inhibition,[18],2.72%
same,inhibition,[19],1.51%
same,inhibition,[20],0.86%
Oc1cccc(-c2nc(-c3ccccc3)[nH]c2-c2ccncc2)c1,inhibition,[1],4.72%
same,inhibition,[2],2.81%
same,inhibition,[3],3.39%
same,inhibition,[4],3.98%
same,inhibition,[5],4.3%
same,inhibition,[6],-0.13%
same,inhibition,[7],4.45%
same,inhibition,[8],4.5%
same,inhibition,[9],5.32%
same,inhibition,[10],9.92%
same,inhibition,[11],6.73%
same,inhibition,[12],4.15%
same,inhibition,[13],1.85%
same,inhibition,[14],3.33%
same,inhibition,[15],22.4%
same,inhibition,[16],7.41%
same,inhibition,[17],30.4%
same,inhibition,[18],1.63%
same,inhibition,[19],5.02%
same,inhibition,[20],3.67%
